Compounds without any hit were thinned out: in the full panel of roughly 79,000, 15% have a hit. Cut-off read from the data, not from the text of the source: active = growth inhibition above about 70%; inactive = the rest.
Columns and labels:
[1] = NCI Yeast Anticancer Drug Screen. Data for the rad50 strain (AID 155);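 note: 0% = growth of vehicle-only cultures of the same strain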; conditions: S. cerevisiae rad50 strain growth inhibition; at 50.0 µM; active compounds read high
In short: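 Inhibition values express reduced yeast growth in compound-treated cultures relative to vehicle-treated controls.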

[2] = NCI Yeast Anticancer Drug Screen. Data for the mec2-1 strain (AID 157); conditions: S. cerevisiae mec2-1 strain, at 50.0 µM, active compounds read high
In short: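 Cells of the genetically defined mec2-1 yeast strain are incubated with test compound. Inhibition of growth is calculated against vehicle-treated controls.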

[3] = NCI Yeast Anticancer Drug Screen. Data for the sgs1 mgt1 strain (AID 161);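 note: 0% = growth of cultures given vehicle only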; conditions: S. cerevisiae sgs1 mgt1 strain, at 50.0 µM, active compounds read high
In short: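 Genetically altered yeast, compound exposure, growth inhibition relative to vehicle.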

[4] = NCI Yeast Anticancer Drug Screen. Data for the cln2 rad14 strain (AID 165);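 note: 0% = growth equal to vehicle treated cultures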; conditions: S. cerevisiae cln2 rad14 strain, at 50.0 µM, active compounds read high
In short: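 The screen exposed genetically defined yeast (cln2 rad14) to test compounds and scored growth inhibition relative to vehicle-treated controls.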

[5] = NCI Yeast Anticancer Drug Screen. Data for the bub3 strain (AID 167); conditions: S. cerevisiae bub3 mutant strain, at 50.0 µM, active compounds read high
In short: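 Steps: expose the mutant yeast strain to compound; grow alongside vehicle-treated cultures; measure growth; express inhibition against the vehicle cultures.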

[6] = NCI Yeast Anticancer Drug Screen. Data for the mlh1 rad18 strain (AID 175); conditions: S. cerevisiae mlh1 rad18 strain growth inhibition; at 50.0 µM; active compounds read high
In short: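 Compound-treated yeast growth, normalised to vehicle controls. Strain bears defined DNA repair mutations.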

Measured: growth inhibition

Nc1ccc(S(=O)(=O)O)c(N)c1
inactive: [1] 10.2% | [2] 9.05% | [3] -3.5% | [4] -0.3% | [5] 13.1% | [6] 3.95%

c1ccc(-c2n[nH]c3c2CCCc2ccccc2-3)cc1
inactive: [1] 4.7% | [2] -9.7% | [3] 7.35% | [4] -12% | [5] 3.3% | [6] 25.4%

Clc1ccc(Cl)c(NNc2cc(Cl)ccc2Cl)c1
inactive: [1] -29.1% | [2] -45.5% | [3] -3.9% | [4] -0.9% | [5] -39.5% | [6] -34.5%

CNc1ncnc2nc(C)c(C)nc12
inactive: [1] -14.1% | [2] 35.6% | [3] -7.4% | [4] 8.4% | [5] -6.05% | [6] 18.7%

NNCCc1n[nH]c(=O)n1N
inactive: [1] -3.5% | [2] -18.4% | [3] 9.55% | [4] 2.55% | [5] 5.1% | [6] -8.15%

Cc1c(-c2nc(N)nc(C3CC3)c2C)nc(N)nc1C1CC1
inactive: [1] 4.55% | [2] -9.1% | [3] -12.7% | [4] -11.7% | [5] -26.8% | [6] -7.35%

C/C(Cc1ccccc1)=N\NC(N)=S
inactive: [1] 13.3% | [2] 1.15% | [3] 27.6% | [4] -12.7% | [5] 8.5% | [6] 29.5%

Brc1cccc[n+]1CCC[n+]1ccccc1Br
inactive: [1] 14.8% | [2] 18.8% | [3] 28.2% | [4] 33.2% | [5] 19.4% | [6] 15.8%

O=C(O)c1cc2ccccc2o1
inactive: [1] 11.6% | [2] 0.95% | [3] 16.9% | [4] 20.6% | [5] -2.6% | [6] 30%

CC1C=C(OC(=O)c2ccccc2)C(=O)C(n2cc(F)c(=O)n(C(=O)c3ccccc3)c2=O)O1 (stereo unspecified)
inactive: [1] 43.2% | [2] 47.3% | [3] 68.7% | [4] 0.1% | [5] -1.25% | [6] 15.6%

NS(=O)(=O)c1nc(S(=O)(=O)O)c2[nH]cnc2n1
inactive: [1] 3.7% | [2] -0.35% | [3] -6.75% | [4] -4.2% | [5] -45.3% | [6] 14.2%

Cc1cccc(NC(=O)/C=C/c2ccc(N(CCC#N)CCC#N)cc2C)c1
inactive: [1] 9.15% | [2] 7.25% | [3] -6% | [4] 6.6% | [5] 40.4% | [6] 19.9%

CCCCCCCN1C(=O)C(O)(c2ccc(C3(O)C(=O)N(CCCCCCC)c4ccccc43)s2)c2ccccc21 (stereo unspecified)
inactive: [1] 9.35% | [2] 10.9% | [3] 4.9% | [4] 10.2% | [5] 9.7% | [6] 14.6%

Brc1ccc(-c2nnc(-c3ccc(Br)cc3)o2)cc1
inactive: [1] 14.8% | [2] -4.6% | [3] -0.8% | [4] -4.7% | [5] 0.25% | [6] 1.4%

Cc1c(C(=O)CC(=O)C(=O)Nc2ccc(Cl)cc2)[n+](=O)c2ccccc2n1[O-]
inactive: [1] 9.9% | [2] -2.25% | [3] 0.65% | [4] 19.4% | [5] 8.35% | [6] -0.3%

CC(C)CCCC(C)C1CCC2(C)C3CCC(C(C)O)C(C)(CCCO)C3CCC12C (stereo unspecified)
inactive: [1] 47.8% | [2] 27.4% | [3] 61.4% | [4] 38.1% | [5] 23.8% | [6] 55.9%

COc1cccc(C2C3=C(COC3=O)Oc3cc4c(cc32)OCO4)c1 (stereo unspecified)
inactive: [1] -41.1% | [2] -24.4% | [3] -31.4% | [4] -1.6% | [5] -4.55% | [6] -14.2%

CCc1nc(Nc2cccc(Cl)c2)c2cnn(-c3ccccc3)c2n1
inactive: [1] -11.2% | [2] -8.35% | [3] -4.35% | [4] -48.4% | [5] 14.7% | [6] -6.85%

CN(c1c(Cl)cccc1Cl)S(=O)(=O)c1ccccc1[N+](=O)[O-]
inactive: [1] -38.5% | [2] -49.5% | [3] -15.5% | [4] 20% | [5] -1.1% | [6] -4.5%

Nc1[nH]c(=S)nc2nc3c(c(-c4ccccc4)c12)CCCC3
inactive: [1] -45.9% | [2] -13.5% | [3] 6.95% | [4] -3.05% | [5] -13.6% | [6] -14.4%

NC(=O)C(=O)C(c1ccccc1)S(=O)(=O)Cc1ccccc1 (stereo unspecified)
inactive: [1] -59.5% | [2] -39.1% | [3] -40.3% | [4] -13.7% | [5] -25.4% | [6] -32.1%

CC1(C)C(N2CCOCC2)CS1(=O)=O (stereo unspecified)
inactive: [1] 1.75% | [2] -5.2% | [3] -1.5% | [4] -24.2% | [5] -15.7% | [6] 3.25%

COC(=O)C(=O)C(C(=O)C(=O)Nc1cc([N+](=O)[O-])ccc1[N+](=O)[O-])c1nc2ccc(C(=O)c3ccccc3)cc2[nH]c1=O (stereo unspecified)
inactive: [1] 29.7% | [2] 15.8% | [3] 4.1% | [4] -16.1% | [5] 40.6% | [6] 18.9%

O=C(/C=C/c1cccs1)c1ccc(Cl)s1
inactive: [1] -18.3% | [2] -33.3% | [3] -2.55% | [4] -7.45% | [5] -6.5% | [6] 0.2%

Cc1ccc(NC(=O)Nc2ccc(Cl)c(Cl)c2)c(C)c1
inactive: [1] -6.05% | [2] 11.2% | [3] -1.75% | [4] -16.6% | [5] -4.2% | [6] -20.9%

CC(=O)c1ccc(CCCCc2ccc([N+](=O)[O-])cc2)cc1
inactive: [1] -4.2% | [2] -17.8% | [3] 16.5% | [4] -59.5% | [5] 18.2% | [6] -32%

CC(=O)OC1(C)N=NC2(CCCCC2)O1 (stereo unspecified)
inactive: [1] 3.45% | [2] -22.4% | [3] -37.1% | [4] 7.5% | [5] -12.1% | [6] -12.3%

CC(=O)OC(OC(C)=O)c1ncccc1C(=O)OC(C)C
inactive: [1] -14.6% | [2] -13.2% | [3] -14.7% | [4] 10.8% | [5] -8.45% | [6] -21.7%

CC(=O)OCC1OC(OC(C)=O)C(NC(=O)C[NH-])C(OC(C)=O)C1OC(C)=O.CC(=O)OCC1OC(OC(C)=O)C(NC(=O)C[NH-])C(OC(C)=O)C1OC(C)=O.[Cl][Pt+2][Cl] (stereo unspecified)
inactive: [1] -2.75% | [2] -19.4% | [3] -5.85% | [4] -42.9% | [5] 1.7% | [6] 21.9%

CCOC(=O)C1=C(C)N(C2OC(COC(=O)c3ccccc3)C(OC(=O)c3ccccc3)C2OC(=O)c2ccccc2)C(=S)NC1c1ccccc1 (stereo unspecified)
inactive: [1] -0.8% | [2] -27.1% | [3] 10.6% | [4] -2.6% | [5] -4.85% | [6] -6.05%

CC(=O)OCN(C)C=O
inactive: [1] 25.9% | [2] 11.3% | [3] 18.7% | [4] 14.5% | [5] 11.1% | [6] 19.6%

O.[Cl][Pt].[NH-]CC[S-]
inactive: [1] -9.5% | [2] 4% | [3] 12.3% | [4] -9.6% | [5] 1.3% | [6] -2%

O=S(=O)(Nc1cc(C(F)(F)F)ccc1Cl)c1ccc(F)cc1
inactive: [1] -24.3% | [2] -22.4% | [3] -34.4% | [4] 7.5% | [5] -32.6% | [6] -8%

COc1ccc(OC)c(C(=O)C2=C(c3cc(OC)ccc3OC)CCC2)c1
inactive: [1] 7.3% | [2] 38.4% | [3] 33.2% | [4] 2.1% | [5] 44.4% | [6] 28.4%

O=C1CCCC2=C1C(c1ccc(Cl)c(Cl)c1)C1=C(CCCC1=O)O2
inactive: [1] 1.05% | [2] 7.05% | [3] -7.25% | [4] -18.5% | [5] 12.6% | [6] 6.45%

CC(N)C(O)C(C)C(=O)O (stereo unspecified)
inactive: [1] 20.8% | [2] 9.5% | [3] 41.8% | [4] 44.5% | [5] 35% | [6] 7.35%

COc1ccc2cc1Oc1ccc(cc1)CC1c3cc(c(OC)cc3CCN1C)Oc1c(O)c(OC)cc3c1C(C2)N(C)CC3 (stereo unspecified)
inactive: [1] 14.6% | [2] -10.4% | [3] 10.8% | [4] 16.2% | [5] 15.8% | [6] 1.95%

NC(=O)C(CC(=O)O)NC(=O)c1ccccc1 (stereo unspecified)
inactive: [1] 8.05% | [2] 1.15% | [3] 3.45% | [4] -35% | [5] -10.7% | [6] 10.1%

O=c1[nH]c(SCc2ccco2)nc2ccccc12
inactive: [1] 0.05% | [2] 12.7% | [3] 6.3% | [4] -23.7% | [5] 1.8% | [6] -1.75%

Cc1c(C(C)C(=O)O)c2ccccc2n1C (stereo unspecified)
inactive: [1] 39% | [2] 12.9% | [3] 31.9% | [4] 33.1% | [5] 56.8% | [6] 45.1%

Ic1ccccc1
inactive: [1] -0.9% | [2] 7.25% | [3] -41.4% | [4] -9.35% | [5] -45.8% | [6] -65.7%

— PubChem BioAssay (NCI)
